Data as given in PubChem BioAssay AID2289 (National Center for Advancing Translational Sciences (NCATS), 2010).
“And” between values parts separate entries of the source, which are not always exact repeats. Equal values may be shown once. About 3,300 (0.97%) of roughly 340,000 compounds were called active. Not shown: some 9% with an inconclusive outcome. Calls come from the whole dose curve; as a rule, active = well fitted inhibition curve with a large enough effect; inconclusive = small, poorly fitted or top-dose-only effect, or effect the other way; inactive = flat fitted curve, though single readings scatter. Some of the results follow.

Experiment: qHTS Assay for Modulators of miRNAs and/or Inhibitors of miR-21; note: nearly all actives have a fitted effect of over 55% in size
Settings: HeLa miR-21-FLuc reporter, luciferase luminescence, 48 h; actives lower the signal
Procedure, shortened: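 HeLa cells stably expressing CMV-driven firefly luciferase with a downstream miR-21 binding sequence, endogenously expressing miR-21, were treated with titrations (up to about 40uM final) for 48 hours at 37 degree Celsius. Luciferase luminescence was read after lysis.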
Potency is the fitted concentration of half-maximal effect.

Potency, active:
COc1ccc(-n2cc(-c3ccccc3)nc2SC)cc1 8.26 µM
CCOc1ccc(Nc2oc(Cc3ccccc3)nc2C#N)cc1 11.7 µM
Cc1cccc(-n2ncc3c(N4CCC5(CC4)OCCO5)ncnc32)c1 1.85 µM
O=C(CC1Sc2ccccc2NC1=O)c1ccc(Br)cc1 (stereo not given) 8.26 µM
Cc1c(C(=O)N2CCc3ccccc32)oc2ccccc12 0.736 µM
C/C(=N\NC(=O)c1csc(C)c1C)c1ccc(C)s1 13.1 µM
COc1ccc(-c2cn3cc(Cl)ccc3n2)cc1OC 13.1 µM
CN(C)c1ccc(-c2ccc3c(=O)c4ccccc4n(C)c3c2)cn1 4.65 µM
Fc1ccccc1-n1ncc2c1ncn1nc(-c3ccccc3Cl)nc21 0.736 µM
O=C(OCC(=O)N1CCOCC1)c1ccccc1Cc1ccccc1 2.93 µM
CC(C)(C)NC(=O)NC(=O)COc1ccc(Br)cc1Br 0.585 µM
Cc1ccc2c(CN3CCC(C)CC3)cc(=O)oc2c1 5.21 µM
O=C(Nc1ccccc1O)c1ccc(NC(=O)C2CC2)cc1 6.56 µM
NC(=O)c1ccc(NC(=O)c2cnc3ccccc3n2)cc1 7.36 µM
CC1CCc2sc3nc(N4CCN(CCO)CC4)n4ncnc4c3c2C1 (stereo not given) 13.1 µM
O/N=C/c1ccc(OCc2ccccc2)c(Br)c1 3.69 µM
Cc1cc(/C=C\c2ccccc2)nc2ccccc12 7.36 µM
O=C(NC1CCCCC1)c1cc(-c2ccccc2O)on1 7.36 µM
COc1ccnc(Oc2ccc3ccccc3c2)c1C#N 2.93 µM
c1ccc(CSCc2nc3ccccc3[nH]2)cc1 7.36 µM
O=C(c1ccc(-c2cc(Cl)ccc2Cl)o1)N1CCOCC1 18.5 µM
COc1cccc(/C=N/Nc2nc3ccccc3[nH]2)c1OC 2.93 µM
Cc1cccc(Nc2n[nH]c(C)c2[N+](=O)[O-])c1 0.736 µM
Cc1occc1C(=O)NN=C1C2CC3CC(C2)CC1C3 1.31 µM
Cc1cc(O)c(C2=Nc3ccccc3SC(c3ccc(Cl)cc3)C2)c(=O)o1 (stereo not given) 1.65 µM
Cc1ccc2c3c([nH]c2c1C)-c1nonc1CC3 7.36 µM
Cc1ccc(-n2c(C)cc(/C=C3\SC(=O)NC3=O)c2C)cc1 1.47 µM
O=C1NC(=S)N/C1=C\c1ccc(N2CCOCC2)cc1 13.1 µM
COc1ccc(-n2c(C)cc(/C=C3\SC(=O)NC3=O)c2C)cc1 5.85 µM
Cc1cc(N2CCOCC2)ccc1/C=C1/SC(=O)NC1=O 4.65 µM
Cc1ccc(/C=N/NC(=O)CSc2nc3ccccc3o2)cc1 11.7 µM
CCOc1cccc2cc(-c3csc(NC(=O)CCC(=O)NCCCN4CCC(C)CC4)n3)c(=O)oc12 1.17 µM
COc1ccc(Nc2oc(/C=C/c3ccccc3OC)nc2C#N)cc1 13.1 µM
CCOc1ccc(/C=C/c2nc(C#N)c(N(C)C)o2)cc1 0.329 µM
COc1ccccc1/C=C/c1nc(C#N)c(N(C)C)o1 927 nM and 1.65 µM
CN(C)c1oc(/C=C/c2ccccc2)nc1C#N 5.85 µM
CCCCN1C(=O)/C(=C/C=C2\SCCN2C)SC1=S 5.21 µM
CN1C(=O)/C(=C/C=C2\SCCN2C)SC1=S 0.464 µM
CCN1C(=O)/C(=C/C=C2/SCCN2C)SC1=S 0.185 µM
Cc1nc(NC(=O)c2cc3c(s2)CCCCC3)sc1C(=O)N(C)C 7.36 µM
Fc1cccc(C2NN=C(c3ccccc3)S2)c1 (stereo not given) 0.585 µM
O=C1NN(c2ccccc2)C(=O)/C1=C/c1coc2ccccc2c1=O 4.65 µM
CC1CCCCN1Cc1c(O)ccc2c(=O)c(-c3ccc(Cl)cc3)coc12 (stereo not given) 18.5 µM
Fc1ccc(OCc2cc(-c3ccccc3)no2)cc1 4.14 µM
COc1ccc(-c2cc(COc3ccccc3)on2)cc1 9.27 µM
CCCCNC(=O)c1nnn(-c2ccccc2)c1N 16.5 µM
CCN=C1S/C(=C\c2ccc(-c3cccc(C(=O)O)c3)o2)C(=O)N1CC 0.656 µM
CC(C)N1C(=O)S/C(=C\c2ccc(-c3ccc(Cl)c(C(=O)O)c3)o2)C1=O 0.293 µM
COC(=O)C(C)N1C(=O)S/C(=C\c2ccc(-c3ccc(C(=O)O)cc3C)o2)C1=O (stereo not given) 6.56 µM
C#CCN1C(=O)S/C(=C\c2ccc(-c3ccc(C(=O)O)cc3C)o2)C1=O 3.29 µM
COc1ccc(OC)c2c(N3CC(C)OC(C)C3)cc(C(F)(F)F)nc12 (stereo not given) 6.56 µM
O=C(Nc1ccccn1)c1sc2cccc(F)c2c1Cl 0.165 µM
Brc1cc(Br)c2nc(-c3ccc(N4CCOCC4)cc3)ccc2c1 14.7 µM
N#C/C(=C\c1cccnc1)c1nc2c(s1)CCCC2 2.61 µM
CCc1ccc(NC(=O)CSc2ccccn2)cc1 10.4 µM
CCc1ccc(NC(=O)CSc2ccc3nc(-c4ccc(OC)cc4)cn3n2)cc1 0.736 µM
Cc1cc(NC(=O)CCSc2ccccc2)ccc1Br 16.5 µM
CCc1ccc(NC(=O)CSc2nncn2-c2cccnc2)cc1 16.5 µM
Cc1ccc(NC(=O)CCSc2ccccn2)cc1 4.14 µM
Cc1cc(OCC(=O)N2CCCCCC2)ccc1[N+](=O)[O-] 5.85 µM
O=C(Nc1ccccn1)Nc1ccccc1[N+](=O)[O-] 9.27 µM
O=C(NC(=S)Nc1ccccc1[N+](=O)[O-])c1ccccc1 9.27 µM
O=C(CCc1ccccc1)Nc1ccccc1[N+](=O)[O-] 14.7 µM
Cc1ccc(NC(=O)c2sccc2C)cc1[N+](=O)[O-] 4.14 µM
Cc1cc(NC(=O)c2ccccc2[N+](=O)[O-])ccc1Br 7.36 µM
Cc1ccc(NC(=O)C2C3CCCCC32)cc1[N+](=O)[O-] (stereo not given) 13.1 µM
Cc1ccc(NC(=O)c2ccc(C(C)(C)C)cc2)cc1[N+](=O)[O-] 5.21 µM
CC(C)COc1ccc(C(=O)Nc2ccccc2[N+](=O)[O-])cc1 8.26 µM
CC(C)(C)c1ccc(NC(=O)c2ccccc2)c([N+](=O)[O-])c1 0.736 µM
O=C(Nc1ccccn1)c1cc2cc([N+](=O)[O-])ccc2s1 0.826 µM
CC(C)(C)c1ccc(C(=O)Nc2ccc([N+](=O)[O-])cn2)cc1 0.464 µM
CC(C)(C)c1cc(NC(=O)c2cccc([N+](=O)[O-])c2)no1 1.47 µM
Clc1ccc(-c2noc(CN3CCOCC3)n2)cc1 16.5 µM
COc1cccc(OC)c1OCCCOc1cccc2cccnc12 7.36 µM
c1ccc(OCCOc2cccc3cccnc23)cc1 13.1 µM
Brc1ccccc1OCCOc1cccc2cccnc12 11.7 µM
O=[N+]([O-])c1ccccc1OCCCOc1cccc2cccnc12 5.21 µM
CC(C)Sc1nc(SCC(=O)O)c2c3c(sc2n1)COC(C)(C)C3 9.27 µM
COCCCNC(=O)C1CCN(C(=O)c2oc3cc4sc(N(C)C)nc4cc3c2C)CC1 14.7 µM
Cc1ccccc1NC(=S)c1ccc2ccccc2n1 7.36 µM
Cc1ccc(C)c(NC(=S)c2ccc3ccccc3n2)c1 1.65 µM
N/C(=N\OC(=O)COc1ccc2ccccc2c1Br)c1ccccn1 7.36 µM
N/C(=N\OC(=O)COc1ccc2ccccc2c1Br)c1ccncc1 16.5 µM
CCOC(=O)c1c(NC(=O)CN2CCN(C)CC2)sc(C(=O)Nc2ccccc2)c1C 18.5 µM
COc1cc(/C=N/NS(=O)(=O)c2ccc(C)cc2)ccc1OCc1cccc(C(=O)O)c1 0.464 µM
COc1cc(/C=N/NS(=O)(=O)c2ccc3ccccc3c2)ccc1OCc1ccc(C(=O)O)cc1 0.414 µM
Cc1cc(SCC(=O)Nc2nsc(-c3ccc(C(C)(C)C)cc3)n2)nc2ccccc12 2.33 µM
Cc1cccc(N/N=C/c2ccccc2O)c1 10.4 µM
Cc1nn2c(N)c(C#N)cnc2c1-c1ccccc1 16.5 µM
Nc1c(Br)cc2oc(-c3ccccc3)nc2c1Br 2.07 µM
O=C(Nc1ccsc1C(=O)O)c1cccc(C(F)(F)F)c1 7.36 µM
Cc1ccc(NC(=O)CC(=O)c2ccccc2)cc1C 11.7 µM
c1ccc(-c2nnc(-c3ccccc3)nn2)cc1 2.07 µM
O=c1[nH]c2ccccc2c2cn(-c3ccccc3)nc12 4.65 µM
O=C(Nc1ccn(Cc2ccccc2)n1)c1n[nH]c([N+](=O)[O-])c1Cl 2.07 µM
O=C1c2ccccc2C(=O)c2c1cccc2N1CCOCC1 11.7 µM
C1=Nc2ccccc2CN1c1ccccc1 5.85 µM
O=C(O)CCc1ccc(S(=O)(=O)Nc2ccccc2C(=O)NCCc2ccccc2)cc1 6.56 µM
C#Cc1cccc(NC(=O)c2ccc(Cl)cc2Cl)c1 1.17 µM
CC1SCC(NC(=O)c2ccc(Cl)cc2)CS1 (stereo not given) 16.5 µM
